This is part of a sample that, as a whole, favours compounds with a hit. Of some 79,000 tested, about 15% had one in any assay. Active and inactive are the calls of the source. No stated cut-off is given here; in the data, active means growth inhibition above about 70%; inactive means the rest.
Columns and labels:
[1] = NCI Yeast Anticancer Drug Screen. Data for the rad52 strain (AID 147);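 further: 0% = growth of vehicle-treated control cultures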; conditions: S. cerevisiae rad52 mutant growth inhibition, active compounds read high
Method in brief: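 Here a repair-compromised yeast strain receives each compound; its growth is then quantified and normalised to vehicle-only controls.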

[2] = NCI Yeast Anticancer Drug Screen. Data for the wt1 strain (AID 149);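 further: 0% = growth of vehicle-treated wt1 cultures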; conditions: S. cerevisiae wt1 strain (SPY 50644) growth inhibition, active compounds read high
Method in brief: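 wt1 yeast, compound-treated; % growth inhibition vs vehicle control.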

[3] = NCI Yeast Anticancer Drug Screen. Data for the rad50EPP+ strain (AID 151);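 further: 0% = growth of vehicle-treated control cultures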; conditions: S. cerevisiae rad50 mutant strain, active compounds read high
Method in brief: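 Read-out is yeast growth inhibition relative to vehicle; cells used were the rad50EPP+ strain.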

[4] = NCI Yeast Anticancer Drug Screen. Data for the rad50 strain (AID 155);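 further: 0% = growth of vehicle-only cultures of the same strain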; conditions: S. cerevisiae rad50 strain growth inhibition, active compounds read high
Method in brief: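 Genetically altered yeast (DNA repair pathway); compound treatment; growth inhibition vs vehicle ctrl.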

[5] = NCI Yeast Anticancer Drug Screen. Data for the mec2-1 strain (AID 157); conditions: S. cerevisiae mec2-1 strain, active compounds read high
Method in brief: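 Using mec2-1 yeast: add compound, measure growth, express inhibition versus vehicle-treated cultures.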

[6] = NCI Yeast Anticancer Drug Screen. Data for the rad14 strain (AID 159);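 further: 0% = growth of vehicle-treated control cultures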; conditions: S. cerevisiae rad14 strain growth inhibition, active compounds read high
Method in brief: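 Test compounds were applied to a repair-deficient yeast strain. Its growth was then compared with that of cultures given vehicle alone, and inhibition was expressed relative to those controls.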

[7] = NCI Yeast Anticancer Drug Screen. Data for the sgs1 mgt1 strain (AID 161);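 further: 0% = growth of cultures given vehicle only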; conditions: S. cerevisiae sgs1 mgt1 strain, active compounds read high
Method in brief: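 This yeast growth screen uses a strain with defined DNA-repair lesions; compound-treated growth is compared with vehicle-treated growth.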

[8] = NCI Yeast Anticancer Drug Screen. Data for the CLN2oe strain (AID 163);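 further: 0% = growth of vehicle-only control cultures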; conditions: S. cerevisiae CLN2oe strain, active compounds read high
Method in brief: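 Whole-cell yeast growth assay. A strain engineered for altered cell-cycle control received compound, and inhibition relative to vehicle-treated cultures was recorded.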

[9] = NCI Yeast Anticancer Drug Screen. Data for the cln2 rad14 strain (AID 165);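 further: 0% = growth equal to vehicle treated cultures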; conditions: S. cerevisiae cln2 rad14 strain, active compounds read high
Method in brief: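 Yeast strain cln2 rad14, bearing defects in cell cycle control and DNA repair, serves as the test system; values reflect growth inhibition compared with vehicle.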

[10] = NCI Yeast Anticancer Drug Screen. Data for the bub3 strain (AID 167); conditions: S. cerevisiae bub3 mutant strain, active compounds read high
Method in brief: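 Yeast carrying a defined mutation is treated with each compound, and growth is compared with that of vehicle-exposed cells to give inhibition.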

[11] = NCI Yeast Anticancer Drug Screen. Data for the wt2 strain (AID 169);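 further: 0% = growth of vehicle-treated yeast cultures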; conditions: S. cerevisiae wt2 strain growth inhibition, active compounds read high
Method in brief: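 Treated yeast vs. vehicle-treated yeast: growth inhibition determined.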

[12] = NCI Yeast Anticancer Drug Screen. Data for the mlh1 strain (AID 171);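 further: 0% = growth of vehicle-treated control cultures of the same strain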; conditions: S. cerevisiae mlh1 strain growth inhibition, active compounds read high
Method in brief: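 A yeast strain with a defined genetic lesion serves as the test organism. Cultures receive compound or vehicle, and growth is measured.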

[13] = NCI Yeast Anticancer Drug Screen. Data for the sgs1 strain (AID 173);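 further: 0% = growth of vehicle-only control cultures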; conditions: S. cerevisiae sgs1 mutant, active compounds read high
Method in brief: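 A genetically defined yeast mutant is incubated with the test compound, and its growth is compared to that of the same strain given vehicle.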

[14] = NCI Yeast Anticancer Drug Screen. Data for the mlh1 rad18 strain (AID 175); conditions: S. cerevisiae mlh1 rad18 strain growth inhibition, active compounds read high
Method in brief: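 Steps: expose repair-defective yeast to compound; measure growth; express inhibition against vehicle-treated controls.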

[15] = NCI Yeast Anticancer Drug Screen. Data for the rad18 strain (AID 177); conditions: S. cerevisiae rad18 mutant growth inhibition, active compounds read high
Method in brief: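 Measured value is growth inhibition of a yeast strain bearing a DNA repair alteration, referenced to vehicle-treated cells.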

[16] = NCI Yeast Anticancer Drug Screen. Data for the mgt1 strain (AID 153); conditions: S. cerevisiae mgt1 mutant growth inhibition, active compounds read high
Method in brief: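 Measured: inhibition of mgt1 yeast growth by compound, normalized to vehicle-treated cultures.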

[17] = at 5.0 µM (retest, dose inferred, filed as 0.5)
[18] = at 50.0 µM (retest, dose inferred, filed as 5.0)

Measured: growth inhibition

O=C(Nc1cccc(C(F)(F)F)c1)Oc1ccc(Cl)cc1C(=O)c1ccccc1
inactive: [1]; at 1.2 µM 15% | [1]; at 3.7 µM 17% | [1]; at 33.0 µM 69% | [2]; at 1.2 µM 18% | [2]; at 3.7 µM 13% | [3]; at 1.2 µM 26% | [3]; at 3.7 µM 7% | [3]; at 11.0 µM 34% | [3]; at 33.0 µM 41% | [4]; at 1.2 µM 22% | [4]; at 3.7 µM 17% | [5]; at 1.2 µM 19% | [5]; at 3.7 µM 42% | [6]; at 1.2 µM -3% | [6]; at 3.7 µM -2% | [6]; at 11.0 µM 51% | [6]; at 33.0 µM 64% | [7]; [17] -34% | [8]; at 1.2 µM 24% | [8]; at 3.7 µM 15% | [9]; [17] 31% | [10]; at 1.2 µM 10% | [10]; at 3.7 µM 24% | [10]; [17] 15% | [11]; at 1.2 µM 15% | [11]; at 3.7 µM 6% | [12]; at 1.2 µM 9% | [12]; at 3.7 µM 8% | [13]; at 1.2 µM 24% | [13]; at 3.7 µM 30% | [15]; at 1.2 µM 6% | [15]; at 3.7 µM 21%
active: [1]; at 11.0 µM 80% | [1]; at 100.0 µM 98% | [2]; at 11.0 µM 76% | [2]; at 33.0 µM 80% | [2]; at 100.0 µM 97% | [3]; at 100.0 µM 96% | [4]; [17] 99% | [4]; at 11.0 µM 90% | [4]; at 33.0 µM 82% | [4]; [18] 97% | [4]; at 50.0 µM 90.4% | [4]; at 100.0 µM 98% | [5]; [17] 100% | [5]; at 11.0 µM 88% | [5]; at 33.0 µM 97% | [5]; [18] 89% | [5]; at 50.0 µM 92.9% | [5]; at 100.0 µM 97% | [6]; at 100.0 µM 97% | [7]; [18] 98% | [7]; at 50.0 µM 92.9% | [8]; at 11.0 µM 74% | [8]; at 33.0 µM 85% | [8]; at 100.0 µM 97% | [9]; [18] 98% | [9]; at 50.0 µM 93% | [10]; at 11.0 µM 83% | [10]; at 33.0 µM 91% | [10]; [18] 96% | [10]; at 50.0 µM 91% | [10]; at 100.0 µM 97% | [11]; at 11.0 µM 91% | [11]; at 33.0 µM 77% | [11]; at 100.0 µM 98% | [12]; at 11.0 µM 88% | [12]; at 33.0 µM 70% | [12]; at 100.0 µM 97% | [13]; at 11.0 µM 82% | [13]; at 33.0 µM 91% | [13]; at 100.0 µM 97% | [14]; [17] 100% | [14]; [18] 93% | [14]; at 50.0 µM 91.2% | [15]; at 11.0 µM 91% | [15]; at 33.0 µM 86% | [15]; at 100.0 µM 98%

Cc1cc(O)c2c(c1)C(=O)C=C(Br)C2=O
active: [1]; at 3.7 µM 76% | [1]; at 11.0 µM 98% | [1]; at 33.0 µM 98% | [1]; at 100.0 µM 94% | [2]; at 33.0 µM 98% | [2]; at 100.0 µM 96% | [3]; at 3.7 µM 88% | [3]; at 11.0 µM 99% | [3]; at 33.0 µM 99% | [3]; at 100.0 µM 95% | [16]; at 11.0 µM 72% | [16]; at 33.0 µM 98% | [16]; at 100.0 µM 97% | [4]; at 3.7 µM 71% | [4]; at 11.0 µM 97% | [4]; at 33.0 µM 99% | [4]; at 100.0 µM 94% | [5]; at 11.0 µM 94% | [5]; at 33.0 µM 99% | [5]; at 100.0 µM 98% | [6]; at 11.0 µM 97% | [6]; at 33.0 µM 99% | [6]; at 100.0 µM 96% | [8]; at 33.0 µM 99% | [8]; at 100.0 µM 97% | [10]; at 1.2 µM 88% | [10]; at 3.7 µM 86% | [10]; at 11.0 µM 98% | [10]; at 33.0 µM 92% | [10]; at 100.0 µM 98% | [12]; at 11.0 µM 71% | [12]; at 33.0 µM 99% | [12]; at 100.0 µM 98% | [13]; at 33.0 µM 99% | [13]; at 100.0 µM 96% | [15]; at 11.0 µM 95% | [15]; at 33.0 µM 98% | [15]; at 100.0 µM 94%
inactive: [1]; at 1.2 µM 38% | [2]; at 1.2 µM -1% | [2]; at 3.7 µM -2% | [2]; at 11.0 µM 6% | [3]; at 1.2 µM 58% | [16]; at 1.2 µM 7% | [16]; at 3.7 µM 21% | [4]; at 1.2 µM 38% | [5]; at 1.2 µM 40% | [5]; at 3.7 µM 67% | [6]; at 1.2 µM 37% | [6]; at 3.7 µM 64% | [8]; at 1.2 µM 7% | [8]; at 3.7 µM 16% | [8]; at 11.0 µM 40% | [12]; at 1.2 µM 11% | [12]; at 3.7 µM 25% | [13]; at 1.2 µM 4% | [13]; at 3.7 µM 11% | [13]; at 11.0 µM 66% | [15]; at 1.2 µM 10% | [15]; at 3.7 µM 41%
